# Screening results: PubChem BioAssay, National Center for Advancing Translational Sciences (NCATS)
# A selection: hits, their analogues and other compounds. The true share with any hit is near 1%.
# RXFP1 antagonist: blocks the human relaxin receptor RXFP1; actives 0.59% (n = 350,000); HEK293-RXFP1, relaxin-stimulated cAMP HTRF, 30 min; stronger effect = lower value; activity change, negative = inhibition, % at 57.5 µM;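 active = activity change of -60% or lower, but not beyond a set lower limit; inconclusive = change between -60% and -40%, or beyond the set limit; inactive = change above -40%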; also: % is scaled to controls: 0 for no effect and ±100 for the full control effect
# Target sequence (Q9HBX9 whole entry, looked up): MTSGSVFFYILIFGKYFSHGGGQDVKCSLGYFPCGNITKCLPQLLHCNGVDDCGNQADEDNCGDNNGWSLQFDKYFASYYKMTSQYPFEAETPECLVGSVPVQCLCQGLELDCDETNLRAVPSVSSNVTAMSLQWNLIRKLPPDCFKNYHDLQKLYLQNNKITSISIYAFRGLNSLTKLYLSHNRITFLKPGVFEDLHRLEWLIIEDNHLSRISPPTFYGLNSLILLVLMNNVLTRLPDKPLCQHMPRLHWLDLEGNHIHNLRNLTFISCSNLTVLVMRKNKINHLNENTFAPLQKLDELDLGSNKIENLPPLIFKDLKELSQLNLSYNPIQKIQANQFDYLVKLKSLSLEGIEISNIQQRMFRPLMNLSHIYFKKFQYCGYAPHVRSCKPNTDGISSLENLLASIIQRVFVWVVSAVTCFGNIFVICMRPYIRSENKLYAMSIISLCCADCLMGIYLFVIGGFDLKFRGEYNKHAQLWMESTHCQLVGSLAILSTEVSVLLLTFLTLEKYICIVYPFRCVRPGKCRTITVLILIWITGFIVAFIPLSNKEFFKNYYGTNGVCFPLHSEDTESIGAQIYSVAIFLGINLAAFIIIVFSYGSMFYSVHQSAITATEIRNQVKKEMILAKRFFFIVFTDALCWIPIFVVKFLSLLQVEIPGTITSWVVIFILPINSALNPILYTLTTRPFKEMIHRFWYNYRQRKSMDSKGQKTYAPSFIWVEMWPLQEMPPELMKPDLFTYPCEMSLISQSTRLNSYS
# gsp antag: antagonizes gsp, the McCune-Albright syndrome mutation; actives 0.4% (n = 340,000); gsp-mutant cells, cAMP HTRF, 30 min; Potency, µM (titrated, usually from 76.9 µM), without a hit: at the highest dose activity change, negative = inhibition, hits mostly inhibitors; calls by dose curve; cell line not stated here;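 also: intracellular cAMP measured with PDE inhibitor Ro 20-1724 present during compound exposure; potency is read from the fitted curve at half-maximal effect; % is scaled to controls: 0 for no effect and ±100 for the full control effect; nearly all actives have a fitted effect of over 65% in size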
#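 HTRF cAMP read-out (cAMP-d2 plus anti-cAMP antibody-K in lysis buffer, 30 min RT). Before lysis, cells are exposed to compounds with […] for 30 min at 37C in DPBS containing Ca/Mg, BSA and Tween 20.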
# gsp ag: agonists of gsp mutant (McCune-Albright syndrome). actives 0.13% (n = 340,000). Potency, µM (series often up to 76.9 µM), inactives show top-dose activation (cAMP increase), most hits filed as activators. gsp mutant cells, cAMP HTRF, 30 min. AID 624287; active = well fitted activation curve with a large enough effect; inconclusive = small, poorly fitted or top-dose-only effect, or another doubt; inactive = no such curve, though single readings can be large or run the other way; cell line not stated here;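 also: phosphodiesterase inhibitor Ro 20-1724 added with compounds to block cAMP breakdown; potency is read from the fitted curve at half-maximal effect; nearly all actives have a fitted effect of over 60% in size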
#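 Cells in DMEM/10% FBS with G418 were pretreated with compounds in DMSO plus […] (300 uM stock) for 30 min at 37C. cAMP was measured by HTRF (cAMP-d2 plus anti-cAMP antibody-K) after 30 min at room temperature.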
# RXFP1 agonist: RXFP1 (human) receptor agonism | Q9HBX9 | HEK293T-RXFP1 cAMP TR-FRET, 30 min; response scale: percent of porcine relaxin response, buffer zero | Potency, µM (doses to about 57.5 µM), for inactives: at the highest dose activation, actives largely listed as activators | actives 0.3% (n = 370,000) | AID 2676; active = well fitted activation curve with a large enough effect; inconclusive = small, poorly fitted or top-dose-only effect; also: potency is read from the fitted curve at half-maximal effect; % is scaled to controls: 0 for no effect and ±100 for the full control effect; nearly all actives have a fitted effect of over 60% in size
#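 HEK293 cells stably expressing RXFP1, treated 30 min at 37C with compounds plus PDE4 inhibitor Ro 20174; cAMP measured by HTRF TR-FRET. Normalized to buffer and 29 nM porcine relaxin; EC50 by Hill fit.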
# TSHR antag: antagonists of human thyroid stimulating hormone receptor | P16473 | TSHR-expressing cells, TSH-stimulated cAMP HTRF, 2 h; stronger effect = lower value | activity change, negative = inhibition, % at 11.5 µM | actives 0.2% (n = 330,000);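 active = activity change below a set negative limit, meaning inhibition stronger than a set level, cut at about -70% in these data; inconclusive = activity change between two set negative limits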; also: % is scaled to controls: 0 for no effect and ±100 for the full control effect
#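 Freshly harvested TSHR cells receive pin-tooled compound, then EC80 TSH at 4nM final. After 2 hours at 37 deg C, antibody in lysis buffer and cAMP-d2 are added; 30 minutes at ambient temperature precede the HTRF read.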
# Active calls of the source: *; ? = inconclusive; nt = no result shown; [ ] = remark or other dose.
SMILES,RXFP1 antagonist,gsp antag,gsp ag,RXFP1 agonist,TSHR antag
O=C(Nc1ccc(Cc2ccncc2)cc1)C1CCC(N2C(=O)C3C4C=CC(C5CC45)C3C2=O)CC1 (stereo not given),-16,7.9µM*,?,-2%,-23
COc1ccccc1CNC(=O)CCc1ccccc1,3,5%,-8%,1%,3
CCOc1cc(N2CCOCC2)c(OCC)cc1NC(=O)c1c(-c2ccccc2)noc1C,-7,-9%,-24%,0%,17
COc1ccc(NC(=O)Cn2cnc3sc(C)c(S(=O)(=O)N4CCOCC4)c3c2=O)cc1Cl,0,-3%,-7%[15.4 µM],0%,1
CC(C)N(Cc1ccccc1)C(=O)COC(=O)c1cc(S(=O)(=O)N(C)C)ccc1N1CCCC1,-75*,-15%,6%,nt,-3
Cc1cc(OCC(=O)Nc2sc3c(c2C(N)=O)CCCC3)ccc1C(C)C,nt,nt,nt,-1%,nt
COC(=O)COc1ccc(NS(=O)(=O)c2cccc([N+](=O)[O-])c2)cc1,-66*,?,-3%[15.4 µM],1%,-19
Nc1nonc1-n1nnc(C(=O)N/N=C/c2ccc3c(c2)OCO3)c1-c1ccccc1,-13,35µM*,-5%[15.4 µM],3%,0
CCCC(=O)N1CCN(c2ccc(NC(=O)c3cc4ccccc4o3)cc2Cl)CC1,?,?,-4%,-1%,-87*
CCOc1ccc(CCNC(=O)c2cnc3c(-c4ccc(F)cc4)c(C)nn3c2C)cc1OCC,-37,nt,nt,1%,nt
CC(C)N(Cc1ccccc1)C(=O)c1cc2ccc3cccnc3c2[nH]1,-101*,nt,nt,0%,nt
C=C1CCC2C(C)(C)[C@@H](O)CC[C@@]2(C)[C@@H]1COc1ccc2ccc(=O)oc2c1 (stereo not given in full),2,-20%,5%,6%,-76*
Cc1cccc2[nH]c3c(N4CCC5(CC4)OCCO5)ncnc3c12,-7,-20%,-17%,-1%,2
COc1ccccc1-c1c(C)nn2c(N3CCCCCC3)cc(C)nc12,nt,35µM*,1%,3%,-10
Cc1ccc2nc(-c3ccccc3)cc(C(=O)N(C)CC(=O)Nc3ccccc3Br)c2c1,-75*,?,11%[15.4 µM],0%,10
COc1ccc(Cc2nc3ccc(C(=O)N(C)Cc4nccn4C)cc3o2)cc1,3,nt,?,nt,nt
CCOC(=O)c1ccc(NC(=O)N2CC3CCCN3c3ccccc32)cc1 (stereo not given),-12,nt,nt,0%,nt
O=C(CNC(=O)c1ccccc1Br)N/N=C\c1cc([N+](=O)[O-])cc(Br)c1O,-67*,-5%,0%,-4%,-3
O=C(CN1CCN(Cc2ccc3c(c2)OCO3)CC1)Nc1cc(S(=O)(=O)N2CCCC2)ccc1Cl,-7,-7%,-17%[15.4 µM],4%,-8
O=C(Nc1nc(-c2cccs2)cs1)c1ccco1,1,-3%,8%,0%,-4
Cc1ccccc1Cn1c(=O)n(CCCCC(=O)NCc2ccc3c(c2)OCO3)c(=O)c2ccccc21,nt,nt,nt,6%,nt
CCSc1nnc(-c2ccccc2SC)o1,2,6%,?,22µM*,6
COc1cc(C(=O)Nc2nc(-c3ccc(C)cc3)cs2)ccc1OCC(=O)N1CCOCC1,-19,36%,-2%,2%,17
O=C1c2cccnc2C(=O)N1Cc1ccc(S(=O)(=O)NCc2ccco2)s1,14,-1%,?,?,27
CCN1C(C(=O)c2ccccc2)=C(Nc2ccccc2C)c2ccccc2S1(=O)=O,-4,8%,0%,-1%,-79*
SMILES,RXFP1 antagonist,gsp antag,gsp ag,RXFP1 agonist,TSHR antag
CCN1CCc2c(sc(NC(=O)c3ccc4ccccc4c3)c2C(N)=O)C1,nt,nt,nt,4%,12
Cc1ccccc1OCC(=O)Nc1ccc2nc(SCC(=O)N3CCCC3)sc2c1,-86*,nt,nt,3%,nt
CCCC(=O)Nc1c2c(nc3ccccc13)N(c1ccccc1)CC2,-21,9%,4%[15.4 µM],6%,12
Cc1ccc(CNC(=O)CN2C(=O)CCc3cc(S(=O)(=O)N4CCCCC4)ccc32)cc1,nt,nt,nt,8%,nt
O=C(CSc1ccc(-c2ccco2)nn1)NCc1ccccc1Cl,nt,17%,11µM*,18%,8
Cc1sc2ncn(CC(=O)Nc3ccc(C(C)C)cc3)c(=O)c2c1S(=O)(=O)N1CCN(c2ncccn2)CC1,nt,nt,nt,25µM*,nt
COc1ccc(C(c2c(C)[nH]n(C(N)=S)c2=O)C(C#N)C#N)cc1 (stereo not given),8,7%,-29%,0%,-10
Cn1c2c(c(=O)n(C)c1=O)C(C(F)(F)F)(C(F)(F)F)N=C(c1ccc(Cl)cc1)N2,-11,40µM*,-26%,0%,?
